Source: PubChem
An excerpt weighted towards active compounds, which were near 5.4% of everything screened.
Six1-Eya2 blk: inhibitors of human Six1/Eya2 interaction | activity change, % (concentration not given with the values) | 360,000 compounds, 0.56% hits | AlphaScreen GST-Six1/His-Eya2 binding, biochemical; stronger effect = lower value; in the data active = activity change below about -65%; inconclusive = mostly about -30% to -63%; also: % is scaled to controls: 0 for no effect and ±100 for the full control effect
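AlphaScreen luminescence read after one hour at 37 °C in darkness. Pin-transferred compounds met GST-Six1 and His-Eya2 protein (5X stock 250 nM/500 nM) plus glutathione donor and Ni-chelate acceptor beads (5X, 50 ug/mL).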
RORgamma inh: inhibitors of mouse ROR gamma transcriptional activity. P51450. Drosophila S2 Gal4-RORgamma UAS-luciferase reporter, 20 h. Potency, µM (doses to about 53.6 µM), for the others: at the highest dose activity change, negative = inhibition, actives largely listed as inhibitors. 310,000 compounds, 5.4% hits. AID 2551; also: potency is read from the fitted curve at half-maximal effect; % is scaled to controls: 0 for no effect and ±100 for the full control effect; nearly all actives have a fitted effect of over 60% in size
Target sequence (P51450 whole entry, looked up, the tested form may be a part): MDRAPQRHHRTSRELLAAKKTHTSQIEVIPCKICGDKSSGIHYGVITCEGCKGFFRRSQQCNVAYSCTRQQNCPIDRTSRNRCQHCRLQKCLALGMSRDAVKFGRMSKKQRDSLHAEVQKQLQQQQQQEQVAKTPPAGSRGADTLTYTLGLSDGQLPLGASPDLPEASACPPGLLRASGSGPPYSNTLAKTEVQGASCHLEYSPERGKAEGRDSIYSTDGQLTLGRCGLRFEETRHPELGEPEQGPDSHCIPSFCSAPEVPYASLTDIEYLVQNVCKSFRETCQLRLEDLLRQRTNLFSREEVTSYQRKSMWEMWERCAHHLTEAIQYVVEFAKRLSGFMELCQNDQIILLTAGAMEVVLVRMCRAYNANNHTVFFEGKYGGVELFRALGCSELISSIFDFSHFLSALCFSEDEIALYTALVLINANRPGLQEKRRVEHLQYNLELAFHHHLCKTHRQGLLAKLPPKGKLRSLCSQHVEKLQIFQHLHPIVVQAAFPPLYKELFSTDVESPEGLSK
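ROR gamma transcriptional activity was tracked as Gal4-UAS luciferase output in stably transfected Drosophila Schneider cells, with compound added 1 hr before 700 uM copper sulfate induction and a 20 hr ambient-temperature incubation.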
Gal4-VP16 FLuc: counter-screen for ROR gamma inhibitors: Gal4-VP16 reporter; Drosophila S2 Gal4-VP16 UAS-luciferase, luminescence, 20 h; Potency, µM (series often up to 53.6 µM), for the others: top-dose activity, negative = inhibition, hits mostly inhibitors; 310,000 compounds, 3.5% hits; AID 2546;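 also: Gal4-VP16 expression switched on by copper sulfate through the metallothionein promoter; potency is read from the fitted curve at half-maximal effect; % is scaled to controls: 0 for no effect and ±100 for the full control effect; nearly all actives have a fitted effect of over 50% in size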
p53 reactivator: re-activators of mutant p53. 320,000 compounds, 0.063% hits. Potency, µM (series often up to 92.2 µM), for the others: at the top dose activity change, positive = activation, most hits filed as activators. H1299 p53-A138V BP100-luciferase reporter, luminescence, 24 h; also: potency is read from the fitted curve at half-maximal effect; % of control where 0% means no effect; nearly all actives have a fitted effect of over 45% in size
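H1299 (p53-null), stable ts p53-A138V + BP100-Luc; 1000 cells/well, Opti-MEM/10% FBS; cpd 4 pt, 1:5; 24 h, 37 deg C, 5% CO2; detection reagent 10 min RT; luminescence.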
CtBP-E1A blk: blocks the CtBP interaction with E1A | 340,000 compounds, 0.49% hits | AlphaScreen GST-E1A/His-CtBP binding, 1536-well; stronger effect = lower value | activity change, % (no concentration beside the values); in the data active = activity change below about -65%; inconclusive = mostly about -30% to -63%; also: % is scaled to controls: 0 for no effect and ±100 for the full control effect
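Homogeneous bead-based format: GST-tagged E1A captured on glutathione donor beads, His-tagged CtBP on nickel acceptor beads; compounds precede bead addition by 2 h at 37 °C.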
Active calls of the source: *; ? = inconclusive; / = not tested or not shown; [ ] = dose if it differs, or a comment. Unless noted, calls follow the shape of the dose curve; as a rule, active = well fitted curve in the direction sought with a large enough effect; inconclusive = small, poorly fitted or top-dose-only effect, or another doubt; inactive = no such curve, though single readings can be large; an effect the other way counts as inactive or inconclusive.

SMILES	Six1-Eya2 blk	RORgamma inh	Gal4-VP16 FLuc	p53 reactivator	CtBP-E1A blk
O=S(=O)(Nc1cccc2cccnc12)c1ccccc1	-66*	2µM*	3.5µM*	-12%	-84*
O=C1OCC/C1=C\NCCCN/C=C1\CCOC1=O	-6	/	/	/	-16
Cc1ccc(OCCn2c(=S)[nH]c3ccccc32)c(C(C)C)c1	-14	3.5µM*	4µM*	-2%	-10
COc1ccc(OC)c(NC(=O)CCn2c(=S)[nH]c3ccccc3c2=O)c1	1	-32%	-6%	8%	4
N#Cc1ccc(CC(C(=O)O)N2Cc3ccccc3C2=O)cc1 (stereo not drawn)	3	-13%	4%	4%	/
Cc1ccc(S(=O)(=O)CCC(=O)Nc2nnc(-c3ccccc3S(C)(=O)=O)o2)cc1	-13	/	/	13%	-3
Cc1noc(C)c1-c1ccc2ncnc(N(C)Cc3ccco3)c2c1	/	13µM*	?	/	/
O=C(CCC1CCCN(C2C3CC4CC(C3)CC2C4)C1)NCc1ccc(F)c(F)c1 (stereo not drawn)	0	-3%	-8%	-3%	2
N=c1ccn(Cc2ccc(F)cc2)cc1	-2	?	?	2%	/
Cc1ccc(S(=O)(=O)N(C)C)cc1NC(=S)N1CCc2ccccc21	-6	10µM*	0%	0%	4
CC(C)(C)C(=O)Nc1ccc(-c2nc3ccccc3c(=O)o2)cc1	-6	?	?	1%	-17
CCc1ccccc1NC(=O)CSc1nc2n[nH]c(C)c2c(=N)n1-c1ccc(OC)cc1	-74*	?	?	-8%	-65*
CC(C)[C@H](NC(=O)OC(C)(C)C)[C@@H](O)CC(=O)OC(C)(C)C	/	-14%[10 µM]	-3%[10 µM]	/	/
CCc1c(C)nc2ncnn2c1NCCc1ccc(OC)c(OC)c1	-7	?	2%	8%	-6
CC(=O)NC(=S)Nc1ccccc1C(=O)NC1CCCCC1	-1	-3%	4%	-3%	3
O=C(CN1C(=O)c2ccccc2S1(=O)=O)Nc1ccccc1	1	-18%	-9%	0%	3
COc1cc(/C=C(\C#N)C(=O)NC2CCCCC2)ccc1OCc1ccc(C(=O)O)cc1	?	13µM*	?	?	-93*
OCCN1CCN(Cc2cc(Cl)c3cccnc3c2O)CC1	-90*	5.6µM*	10µM*	?	-95*
COc1ccc(C(=O)/C=C/c2ccc(O)cc2)c(O)c1CC=C(C)C	?	4µM*	7.9µM*	-7%	-27
Cc1n[nH]c(=O)nc1N/N=C/c1ccc(O)c([N+](=O)[O-])c1	-3	11µM*	?	0%	-2
COc1ccc2nc(/C=N/NC(=O)[C@@H]3CCCN3C(=O)OC(C)(C)C)ccc2c1	-20	-30%	-4%	1%	-13
COC(=O)c1ccc(C(NC(=O)OCc2ccccc2)/C(C)=C/[C@@H](C)C(=O)NCCN2CCOCC2)cc1 (stereo partly drawn)	/	-22%	1%	/	/
CCc1ccc(/C=N/NC(=O)c2cc(C)on2)s1	-20	5.6µM*	5.6µM*	?	0
COc1ccc(CC(N)c2csc(Nc3cc(NCc4ccco4)ncn3)n2)cc1 (stereo not drawn)	-65*	/	/	/	-74*
O=C(Nc1ccc(Cl)cc1)Nc1ccccc1Sc1ncc([N+](=O)[O-])s1	-27	11µM*	?	?	-13
SMILES	Six1-Eya2 blk	RORgamma inh	Gal4-VP16 FLuc	p53 reactivator	CtBP-E1A blk
COc1ccccc1NC(=S)NC(=O)CCCOc1ccc(Cl)cc1Cl	-1	10µM*	16µM*	-1%	10
CC1=CN2C(=N)/C(=C/c3ccc(Sc4ccc(Cl)cc4)o3)C(=O)N=C2S1	-7	?	4.5µM*	0%	-10
CCN(CC)S(=O)(=O)c1ccc(NC(=S)NC(=O)C(C)C)cc1	0	13µM*	?	-4%	-2
CN(Cc1ccc(Cl)cc1)C(=O)CCl	-1	?	?	-12%	7
Cn1cc(CNCc2cn[nH]c2-c2ccc(F)cc2)c(-c2ccc3c(c2)OCCO3)n1	-1	12%	0%	-5%	-3
O=C(O)[C@H]1CN(C/C=C/P(=O)(O)O)CCN1	/	-16%	-7%	/	/
CC(C)c1ccc(Cn2ccc3c4c(N)nc(NC5CC5)nc4ccc32)cc1	/	16µM*	?	/	/
Cc1cc(C)c2cc(C#N)c(SCC(=O)NCc3ccco3)nc2c1	-7	13µM*	?	?	-3
COc1ccc(-c2cc3cccc(OC)c3oc2=O)cc1	7	10µM*	?	?	9
O=C(Nc1ccc2c(c1)nc1n2CCOC1)c1ccco1	-1	-45%	-8%	17%	2
CCOc1ccccc1NC1=C(OC)C(=O)C(Nc2ccccc2OCC)=C(OC)C1=O	-29	/	/	/	-3
